Data on 64 molecules can be found in PubChem BioAssay AID1259343 (VanderVen Lab, College of Veterinary Medicine, Cornell …, 2017).

Out of some 6,200 compounds screened, about 2,900 (47%) were called active. No stated cut-off is given here; in the data, active means inhibition above about 50%; inactive means the rest. The set was probably picked from earlier hits. The list shows a part of the results.

As usually defined, the inhibition is the relative decrease from the control value, in per cent.

The assay can be described thus: Mycobacterium tuberculosis growth inhibition, primary screen (AID 1259343). As to conditions: inhibition: at 10 µM, active compounds read high; outcome: 10 uM.
Turning to `Cc1cc(C(=O)N2CC=C(c3ccc(O)cc3)CC2)c(C)o1`, the inhibition was 15.5% (inactive). For `O=[N+]([O-])c1cccc2nsnc12`, the inhibition is -16% (inactive). `CCN(C)CC1CCN(C(=O)CC2CCC(c3ccccc3)CC2)C1` (centres undefined): the inhibition was -3.03% (inactive). For `O=C(Nc1ccc2scnc2c1)C1CC(=O)N(CC2CC2)C1` (centres undefined), the inhibition is 34.9% (inactive). As for `Brc1ccccc1CNCC1COc2ccccc2O1` (centres undefined), the inhibition is -26.4% (inactive).

With `CC(=O)c1ccc(OCC(=O)NC(C)c2ccc(CC(C)C)cc2)cc1` (centres undefined), the inhibition is 46.8% (inactive). The figure for `S=C(Nc1ccccn1)NC1CC2CCC1C2` (centres undefined) is 97.7% (active). For `Cc1ccc(NC(=O)N2CCN(CCCOC(c3ccc(Cl)cc3)c3ccc(Cl)cc3)CC2)cc1`, the inhibition is -2.85% (inactive).

Turning to `CC(C)(C)OC(=O)NNC(=O)C=Cc1ccco1`, the inhibition is -8.19% (inactive). Turning to `CCN=c1scc(C)n1N=Cc1cc(Br)c(O)c(Br)c1`, the inhibition was 84.4% (active). For the molecule `O=S(=O)(Oc1ccc2ccccc2c1Cl)N1CCCCC1`, the inhibition was 0.9% (inactive).

On to `CC(C)c1cc(C(=O)N2CCOC(CCc3ccccc3)C2)no1` (centres undefined), for which the inhibition was 56.6% (active). For `CCOC(=O)N1CCN(C(=O)CSc2cc(-c3ccccc3)ncn2)CC1` the value was 93.6% (active). For `COc1ccc(C(C)O)cc1CSc1nc2ccccc2s1` (centres undefined) the value was 40.5% (inactive); for `COc1ccc(C)cc1-c1csc(NC(=O)C(C)C)n1`, 11.6% (inactive); for `CCN1C(=O)SC(Nc2ccc(OC)cc2)C1=O` (centres undefined), 78.9% (active). For `Cc1cccc(C)c1NC(=O)CN(C)c1cnn(Cc2ccccc2)c(=O)c1Cl` the value was 32.3% (inactive). Consider `O=c1ccc(-c2cccc(Br)c2)nn1Cc1ccc(F)cc1`, for which the inhibition is 8.75% (inactive). For `Cc1cc(=O)[nH]c(-n2nc(C3CC3)cc2NC(=O)COc2ccc(Cl)cc2)n1`, the inhibition is 100% (active). For `CCOC(=O)C1=C(O)/C(=C\c2cccc(C)n2)SC1=Nc1cccc(F)c1` the value was -12.2% (inactive); for `COc1ccc(NC(c2ccccn2)c2oc(CO)cc(=O)c2O)cc1` (centres undefined), 84.2% (active). For `O=S(=O)(c1cc(Br)ccc1Br)N1CCC1c1ccccc1` (centres undefined) the value was 77.1% (active); for `COc1ccc(C2C(C(=O)c3ccccc3)C(O)(C(F)(F)F)N(C)C(=O)N2C)cc1` (centres undefined), -22.5% (inactive).

For the molecule `O=C(Nc1cccc(-c2cccc(Cl)c2)c1)C1CCN(C(=O)c2ccccc2)CC1`, the inhibition was 85.9% (active). The figure for `Cc1ccc(CSc2nc(CC(=O)O)cs2)cc1` is 31.9% (inactive); for `O=C(NCCc1cccc(C(F)(F)F)c1)c1ccc(CSc2ncn[nH]2)o1` it is 36.7% (inactive).

On to `Cc1cc(NC(=O)CNCCN2CCCOC2=O)ccc1Cl`, for which the inhibition is 77.5% (active). The figure for `OCC1(Cc2ccccc2C(F)(F)F)CCN(c2ccc(Cl)cn2)CC1` is 8.01% (inactive); for `COCc1cc(C(=O)N2Cc3ccccc3N(C)CC2C)no1` (centres undefined) it is -8.57% (inactive). For `O=C(c1ccc2oc(CCCc3ccccc3)nc2c1)N1CCCCO1`, the inhibition is 50.9% (active). The figure for `O=C(Nc1ccc(Oc2ccccc2F)cc1)C1CCN(Cc2cccc3c2OCO3)CC1` is 93.3% (active); for `Cc1cccc(OCC(=O)NC(C)c2cc3ccccc3o2)c1C` (centres undefined) it is 83.5% (active); for `O=C(NN=Cc1c[nH]c2ccc(Br)cc12)C1CC1` it is 13.7% (inactive). For `COc1ccc2c(c1)c(CC(=O)O)c(C)n2C(=O)c1ccc(Cl)cc1` the value was 43.2% (inactive); for `c1ccc(-c2cc(NCCCn3ccnc3)n3ncc(-c4ccccc4)c3n2)cc1`, -16.1% (inactive). The figure for `COc1ccc(OCCN2CCN(c3ccc([N+](=O)[O-])cc3)CC2)cc1` is 90.8% (active); for `COc1cc(-c2ccc(=O)n(Cc3ccccc3C)n2)cc(OC)c1OC` it is “inactive”; for `Cc1nc2scc(-c3cccs3)c2c(=O)n1-n1cccc1` it is 87.8% (active). With `C=CCn1c(=S)[nH]c2sc3c(c2c1=O)CCC(C)C3` (centres undefined), the inhibition was 8.34% (inactive). For `Cc1sc2ncnc(N(C)Cc3nc(C4CC4)no3)c2c1C` the value was -15.9% (inactive); for `Cc1ccc(NC2=C(Cl)C(=O)N(CC(C)C)C2=O)cc1`, 73.8% (active). The figure for `Cc1ccccc1OCC(=O)Nc1ccc(-n2ccnc2)cc1C(F)(F)F` is 8.11% (inactive); for `Clc1cnc(NN=Cc2ccco2)c(Cl)c1` it is 85.9% (active); for `O=C(NCCC1=CCCCC1)c1c(O)nc2sccn2c1=O` it is 83.9% (active). The figure for `FC(F)Oc1ccc(NC(=S)Nc2ccc3cn[nH]c3c2)cc1` is -5.27% (inactive).

As to `CC(C)c1cc(=O)[nH]c(-n2nc(-c3cccs3)cc2NC(=O)c2ccc(Br)o2)n1`, the inhibition is 99.9% (active). For `O=C(Nc1nc(-c2ccccn2)cs1)c1cccc(N2CCCC2=O)c1` the value was 100% (active); for `Nc1ncc(Cc2ccc(Br)cc2)s1`, 46.1% (inactive); for `O=C(c1ccc2c(c1)OCCO2)N1CCOC(CCc2ccccc2)C1` (centres undefined), 39.8% (inactive). For `COc1cccc(COc2coc(CN3CCCN(S(=O)(=O)c4ccc(OC(F)(F)F)cc4)CC3)cc2=O)c1` the value was 10.6% (inactive); for `c1ccc2oc(-c3nnn(CC4CCCCO4)n3)cc2c1` (centres undefined), 91% (active); for `Fc1cccc(CSc2ncnc3c2nnn3Cc2ccccc2F)c1`, 29.2% (inactive). For `O=c1cc(CNc2cccc(F)c2)nc2sc3c(n12)CCCC3`, the inhibition is 30.1% (inactive). The figure for `N#Cc1ccc(C2C=C(c3ccc(Br)cc3)Nc3nc(C(F)(F)F)nn32)cc1` (centres undefined) is 90.9% (active); for `O=[N+]([O-])c1ccc(C(O)CNC(=S)NCc2ccc3c(c2)OCO3)cc1` (centres undefined) it is 89.8% (active). The figure for `CC(C(=O)Nc1ccccc1Cl)N1CCCC1c1ccsc1` (centres undefined) is 3.58% (inactive); for `CC(C)c1nnc2sc(C3CCc4ccccc4C3)nn12` (centres undefined) it is 43.3% (inactive). Take `COCC(=O)Nc1cccc(-c2ccc3c(c2)OCCO3)c1`: the inhibition is 63.2% (active). The figure for `Oc1cccc2c(NC(=S)NC3CC4CCC3C4)cccc12` (centres undefined) is 23.4% (inactive); for `NC(=O)c1ccnc(N2CCN(Cc3ccc(Cl)c(Cl)c3)CC2)c1` it is 89.4% (active); for `Cc1cc(=O)[nH]c(-n2nc(C)cc2NC(=O)c2cccc([N+](=O)[O-])c2C)n1` it is 100% (active).

Regarding `Nc1cc(Cl)ccc1Oc1ccc(Cl)cc1`, the inhibition is -29.7% (inactive). For `O=C(CC(Nc1ccc2ccccc2c1)c1ccncc1)c1ccccc1` (centres undefined) the value was 88.8% (active); for `C/C(=C\c1cc(Cl)ccc1O)CN1CCN(c2ncc(F)cn2)CC1`, 37.7% (inactive).
